The text below walks through data of PubChem BioAssay (EPA / NIEHS).

Calls of active or inactive are those of the source. How the source made its calls: active means hit-call score of the fitted dose curve at least 0.9, where 1 is the maximum; inactive means score below 0.9.

Sequence of Hepatocyte nuclear factor 3-beta (Homo sapiens) (Q9Y261 whole entry, looked up): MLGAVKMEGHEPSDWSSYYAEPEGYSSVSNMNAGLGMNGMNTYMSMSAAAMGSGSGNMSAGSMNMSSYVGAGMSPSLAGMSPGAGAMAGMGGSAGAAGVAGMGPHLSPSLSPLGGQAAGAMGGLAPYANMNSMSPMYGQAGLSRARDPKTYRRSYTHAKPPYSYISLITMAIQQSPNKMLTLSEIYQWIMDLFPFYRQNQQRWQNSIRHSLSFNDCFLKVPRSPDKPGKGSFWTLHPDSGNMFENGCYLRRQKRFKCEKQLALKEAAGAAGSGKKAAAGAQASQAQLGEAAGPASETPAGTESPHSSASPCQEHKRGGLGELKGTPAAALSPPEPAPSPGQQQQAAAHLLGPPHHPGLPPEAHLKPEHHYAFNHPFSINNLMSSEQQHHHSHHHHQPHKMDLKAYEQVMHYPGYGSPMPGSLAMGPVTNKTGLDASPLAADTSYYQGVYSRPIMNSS

In one assay the target is Hepatocyte nuclear factor 3-beta (Homo sapiens) (UniProt Q9Y261). The assay is described as follows: ATG_FoxA2_CIS: Attagene CIS-FACTORIAL HepG2 Assay for human Forkhead box A2 (FOXA2) (AID 2282942). Conditions: HepG2 cis-reporter transcription factor activity, 24 h; actives raise or lower the signal. An outline of the steps:
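HepG2 cells transiently transfected with multiple cis-regulated reporter transcription units, dosed for 24 h. Reporter mRNA measured by RT-PCR, 6-FAM labelling, HpaI digestion and capillary electrophoresis; bidirectional fitting against DMSO baseline.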
In the case of `CCC(Cc1c(I)cc(I)c(N)c1I)C(=O)O` (stereo unspecified), the call was inactive.
On to `C=C(C)CCCC`, for which the compound was classed as inactive.
Same read-out and setting: as for `OCC(F)(F)C(F)(F)C(F)(F)C(F)(F)C(F)(F)C(F)(F)CO`, the entry is “inactive”.
On to `C[C@]12CC[C@H]3C(=CCc4cc(O)ccc43)[C@@H]1CCC2=O`, for which the outcome was inactive.
Broadly, the AC50 is the midpoint of the concentration-response curve, whichever way the signal moves. Consider `Oc1ccc(C2(c3ccc(O)c(C4CCCCC4)c3)CCCCC2)cc1C1CCCCC1`, for which the concentration at half-maximal activity (AC50) was 60.1 µM (active).
Take `O=C(O)CCC(F)(F)C(F)(F)C(F)(F)C(F)(F)C(F)(F)C(F)(F)C(F)(F)F`: the result was inactive.
`NCC(F)(F)C(F)(F)C(F)(F)C(F)(F)C(F)(F)C(F)(F)F`: the call was inactive.
Same read-out and setting: as for `CC(C)C(=O)OCc1ccccc1`, the entry is “inactive”; as for `CO[Si](C)(CCC(F)(F)C(F)(F)C(F)(F)C(F)(F)C(F)(F)C(F)(F)F)OC`, “inactive”.
As to `CCCCCCCCCc1ccc(OCCO)cc1`, the half-maximal activity concentration (AC50) was 21.9 µM (active).
As for `FC(F)(F)C(F)(F)C(F)(F)C(F)(F)C(F)(F)C(F)(F)C(F)(F)CCI`, the outcome was inactive.
The same measure, in the same setting: as for `C[Si](C)O[Si](C)C`, the entry is “inactive”; as for `Cc1cnccn1`, “inactive”; as for `NCC(F)(F)C(F)(F)C(F)(F)C(F)(F)C(F)(F)C(F)(F)C(F)(F)C(F)(F)F`, “inactive”.
For `OCC(F)(F)C(F)(F)C(F)(F)CO`, the result was inactive.
Consider `CN(C)C(C)(C)CO`, for which the compound was classed as inactive.
Turning to `Nc1cc([N+](=O)[O-])cc(Cl)c1O`, the compound was called inactive.
Take `CCCCCCCCCCCCC[N+](C)(C)Cc1ccccc1`: the outcome was inactive.
Still for that read-out and setting: as for `OCCCc1cccnc1`, the entry is “inactive”; as for `O=C(Cl)C(F)(F)C(F)(F)C(F)(F)C(F)(F)C(F)(F)C(F)(F)C(F)(F)F`, “inactive”; as for `Cc1cc(C)c(O)c(C(C)(C)C)c1`, “inactive”.
As to `CCC(=O)OC(C)c1ccccc1` (stereo unspecified), the outcome was inactive.
With `COc1ccccc1C=O`, the compound was classed as inactive.
The same measure, in the same setting: next, `O=c1cccc[nH]1`: “inactive”.
As to `CCCCCCCCCCCC(=O)Cl`, the result was inactive.
In the case of `CCN=C1C=CC(=C(c2ccc(N(CC)CC)cc2)c2ccc(N(CC)CC)cc2)c2ccccc21`, the compound was classed as inactive.
The same measure, in the same setting: as for `NC(=O)C(F)(F)C(F)(F)C(F)(F)F`, the entry is “inactive”.
`CC(C)CC=C(C=O)c1ccccc1`: the result was inactive.
With `OCC(F)(F)C(F)(F)C(F)(F)C(F)(F)C(F)(F)C(F)(F)C(F)(F)C(F)(F)CO`, the result was inactive.
As to `F[Si-2](F)(F)(F)(F)F`, the compound was called inactive.
Regarding `NC(=O)C(F)(F)C(F)(F)C(F)(F)C(F)F`, the result was inactive.
Regarding `O=C(O)C(F)(F)OC(F)(F)C(F)(F)OC(F)(F)C(F)(F)OC(F)(F)F`, the compound was classed as inactive.
For the compound `CCCCC(CC)COC(=O)c1ccc(N(C)C)cc1` (stereo unspecified), the compound was classed as inactive.
As for `CCCCCCCCCCCCCC[P+](CCCC)(CCCC)CCCC`, the compound was classed as inactive.
In the case of `C=CCOC(=O)CC(C)C`, the call was inactive.
Consider `O=C=Nc1cccc2c(N=C=O)cccc12`, for which the compound was called inactive.
As to `CC(O)C#CC(C)O` (stereo unspecified), the AC50 is 131 µM (active).
As for `CCOCN(C(=O)CS(=O)(=O)O)c1c(C)cccc1CC`, the outcome was inactive.

Test system in a further assay: not listed separately
The assay is described as follows: ATG_FoxO_CIS: Attagene CIS-FACTORIAL HepG2 Assay for human Forkhead box O (FoxO) (AID 2282943). To be noted: HepG2 Attagene cis-reporter, FoxO element, mRNA; actives raise or lower the signal. An outline of the steps:
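24 h chemical exposure, HepG2 with transient cis-MRTU transfection. RNA extraction, oligo(dT) RT, reporter-specific PCR, primer-extension labelling, HpaI digestion, CE fragment analysis; bidirectional fit, DMSO baseline.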
For the compound `CCC(Cc1c(I)cc(I)c(N)c1I)C(=O)O` (stereo unspecified), the compound was called inactive.
For the compound `C=C(C)CCCC`, the outcome was inactive.
As for `OCC(F)(F)C(F)(F)C(F)(F)C(F)(F)C(F)(F)C(F)(F)CO`, the outcome was inactive.
Turning to `C[C@]12CC[C@H]3C(=CCc4cc(O)ccc43)[C@@H]1CCC2=O`, the outcome was inactive.
On to `Oc1ccc(C2(c3ccc(O)c(C4CCCCC4)c3)CCCCC2)cc1C1CCCCC1`, for which the compound was called inactive.
For `O=C(O)CCC(F)(F)C(F)(F)C(F)(F)C(F)(F)C(F)(F)C(F)(F)C(F)(F)F`, the compound was called inactive.
The same measure, in the same setting: next, `NCC(F)(F)C(F)(F)C(F)(F)C(F)(F)C(F)(F)C(F)(F)F`: “inactive”; `CC(C)C(=O)OCc1ccccc1`: “inactive”; `CO[Si](C)(CCC(F)(F)C(F)(F)C(F)(F)C(F)(F)C(F)(F)C(F)(F)F)OC`: “inactive”.
As for `CCCCCCCCCc1ccc(OCCO)cc1`, the half-maximal activity concentration (AC50) was 13.3 µM (active).
With `FC(F)(F)C(F)(F)C(F)(F)C(F)(F)C(F)(F)C(F)(F)C(F)(F)CCI`, the result was inactive.
For `C[Si](C)O[Si](C)C`, the outcome was inactive.
In the case of `Cc1cnccn1`, the call was inactive.
Consider `NCC(F)(F)C(F)(F)C(F)(F)C(F)(F)C(F)(F)C(F)(F)C(F)(F)C(F)(F)F`, for which the result was inactive.
In the case of `OCC(F)(F)C(F)(F)C(F)(F)CO`, the compound was called inactive.
Take `CN(C)C(C)(C)CO`: the compound was called inactive.
As to `Nc1cc([N+](=O)[O-])cc(Cl)c1O`, the result was inactive.
Regarding `CCCCCCCCCCCCC[N+](C)(C)Cc1ccccc1`, the outcome was inactive.
On to `OCCCc1cccnc1`, for which the call was inactive.
As to `O=C(Cl)C(F)(F)C(F)(F)C(F)(F)C(F)(F)C(F)(F)C(F)(F)C(F)(F)F`, the compound was called inactive.
Same read-out and setting: next, `Cc1cc(C)c(O)c(C(C)(C)C)c1`: “inactive”; `CCC(=O)OC(C)c1ccccc1` (stereo unspecified): “inactive”; `COc1ccccc1C=O`: “inactive”.
Still for that read-out and setting: next, `O=c1cccc[nH]1`: “inactive”; `CCCCCCCCCCCC(=O)Cl`: “inactive”; `CCN=C1C=CC(=C(c2ccc(N(CC)CC)cc2)c2ccc(N(CC)CC)cc2)c2ccccc21`: “inactive”.
With `NC(=O)C(F)(F)C(F)(F)C(F)(F)F`, the compound was classed as inactive.
For the compound `CC(C)CC=C(C=O)c1ccccc1`, the compound was called inactive.
`OCC(F)(F)C(F)(F)C(F)(F)C(F)(F)C(F)(F)C(F)(F)C(F)(F)C(F)(F)CO`: the result was inactive.
As for `F[Si-2](F)(F)(F)(F)F`, the result was inactive.
Regarding `NC(=O)C(F)(F)C(F)(F)C(F)(F)C(F)F`, the call was inactive.
As to `O=C(O)C(F)(F)OC(F)(F)C(F)(F)OC(F)(F)C(F)(F)OC(F)(F)F`, the compound was classed as inactive.
In the case of `CCCCC(CC)COC(=O)c1ccc(N(C)C)cc1` (stereo unspecified), the outcome was inactive.
As to `CCCCCCCCCCCCCC[P+](CCCC)(CCCC)CCCC`, the compound was called inactive.
With `C=CCOC(=O)CC(C)C`, the outcome was inactive.
The same measure, in the same setting: as for `O=C=Nc1cccc2c(N=C=O)cccc12`, the entry is “inactive”.
As for `CC(O)C#CC(C)O` (stereo unspecified), the concentration at half-maximal activity (AC50) was 63 µM (active).
As for `CCOCN(C(=O)CS(=O)(=O)O)c1c(C)cccc1CC`, the result was inactive.
